The panel holds about 79,000 compounds, 15% with a hit somewhere; the sample as a whole holds those more often. A number with no mark means an inactive call. Calls of active or inactive are those of the source. No stated cut-off is given here; in the data, active means growth inhibition above about 70%; inactive means the rest.
Experiments:
[1] = NCI Yeast Anticancer Drug Screen. Data for the rad50 strain (AID 155);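 further: 0% = growth of vehicle-only cultures of the same strain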; conditions: S. cerevisiae rad50 strain growth inhibition; at 50.0 µM; hits give high values
Outline: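 Inhibition values express reduced yeast growth in compound-treated cultures relative to vehicle-treated controls.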

[2] = NCI Yeast Anticancer Drug Screen. Data for the mec2-1 strain (AID 157); conditions: S. cerevisiae mec2-1 strain, at 50.0 µM, hits give high values
Outline: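 Cells of the genetically defined mec2-1 yeast strain are incubated with test compound. Inhibition of growth is calculated against vehicle-treated controls.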

[3] = NCI Yeast Anticancer Drug Screen. Data for the sgs1 mgt1 strain (AID 161);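 further: 0% = growth of cultures given vehicle only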; conditions: S. cerevisiae sgs1 mgt1 strain, at 50.0 µM, hits give high values
Outline: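 Genetically altered yeast, compound exposure, growth inhibition relative to vehicle.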

[4] = NCI Yeast Anticancer Drug Screen. Data for the cln2 rad14 strain (AID 165);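 further: 0% = growth equal to vehicle treated cultures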; conditions: S. cerevisiae cln2 rad14 strain, at 50.0 µM, hits give high values
Outline: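 The screen exposed genetically defined yeast (cln2 rad14) to test compounds and scored growth inhibition relative to vehicle-treated controls.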

[5] = NCI Yeast Anticancer Drug Screen. Data for the bub3 strain (AID 167); conditions: S. cerevisiae bub3 mutant strain, at 50.0 µM, hits give high values
Outline: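 Steps: expose the mutant yeast strain to compound; grow alongside vehicle-treated cultures; measure growth; express inhibition against the vehicle cultures.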

[6] = NCI Yeast Anticancer Drug Screen. Data for the mlh1 rad18 strain (AID 175); conditions: S. cerevisiae mlh1 rad18 strain growth inhibition; at 50.0 µM; hits give high values
Outline: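 Compound-treated yeast growth, normalised to vehicle controls. Strain bears defined DNA repair mutations.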

## Cc1onc(-c2ccccc2)c1NC(=O)OCc1ccc(-c2cc(C(F)(F)F)cc(C(F)(F)F)c2)o1
[1]
  growth inhibition: -0.4%
[2]
  growth inhibition: -14.9%
[3]
  growth inhibition: -2.65%
[4]
  growth inhibition: 9.7%
[5]
  growth inhibition: 4.4%
[6]
  growth inhibition: 11.8%

## O=S=C1SC2CCCCC2S1 (stereo not drawn)
[1]
  growth inhibition: 2.75%
[2]
  growth inhibition: 4.15%
[3]
  growth inhibition: -5.4%
[4]
  growth inhibition: -9.05%
[5]
  growth inhibition: -9.45%
[6]
  growth inhibition: 8.1%

## O=C1/C(=C/c2ccco2)CC/C1=C\c1ccco1
[1]
  growth inhibition: 23.4%
[2]
  growth inhibition: 15%
[3]
  growth inhibition: 29%
[4]
  growth inhibition: -18.1%
[5]
  growth inhibition: 14.1%
[6]
  growth inhibition: 44.5%

## Cn1c(=O)oc2cc(C(O)CN3CCN(Cc4ccccn4)CC3)c(Cl)cc21 (stereo not drawn)
[1]
  growth inhibition: -19.6%
[2]
  growth inhibition: 3.9%
[3]
  growth inhibition: -4.5%
[4]
  growth inhibition: 2.45%
[5]
  growth inhibition: 6.25%
[6]
  growth inhibition: 11.4%

## COC(=O)C1CCc2c(OC)ccc(OC)c2C1=O (stereo not drawn)
[1]
  growth inhibition: -2.75%
[2]
  growth inhibition: -4.7%
[3]
  growth inhibition: -3.65%
[4]
  growth inhibition: 20.5%
[5]
  growth inhibition: -2.45%
[6]
  growth inhibition: -7.95%

## C[N+]1(C)CCC2=CC(=O)CC(c3ccccc3)C2C1 (stereo not drawn)
[1]
  growth inhibition: 11.7%
[2]
  growth inhibition: -0.6%
[3]
  growth inhibition: 12.6%
[4]
  growth inhibition: 20.8%
[5]
  growth inhibition: -3.3%
[6]
  growth inhibition: -12%

## O=Cc1ccccc1[N+](=O)[O-]
[1]
  growth inhibition: 18.9%
[2]
  growth inhibition: -8.35%
[3]
  growth inhibition: 15%
[4]
  growth inhibition: 14.2%
[5]
  growth inhibition: 6.75%
[6]
  growth inhibition: 17.9%

## CCOC(=O)Nc1c2ccccc2c(NC(=O)OCC)c2ccccc12
[1]
  growth inhibition: 30.2%
[2]
  growth inhibition: 8.9%
[3]
  growth inhibition: 1%
[4]
  growth inhibition: 12.8%
[5]
  growth inhibition: 15%
[6]
  growth inhibition: -6%

## CCCCC(=O)NCCNC(=O)CCCC
[1]
  growth inhibition: -0.5%
[2]
  growth inhibition: 7%
[3]
  growth inhibition: -1.8%
[4]
  growth inhibition: -18.6%
[5]
  growth inhibition: 14.2%
[6]
  growth inhibition: 9.55%

## COc1cc(O)c(C(C)c2ccccc2)cc1N=NC(N)=O (stereo not drawn)
[1]
  growth inhibition: 17.1%
[2]
  growth inhibition: 16.4%
[3]
  growth inhibition: 19.3%
[4]
  growth inhibition: 32.8%
[5]
  growth inhibition: 43.4%
[6]
  growth inhibition: 45.5%

## O=C(O)c1cnccn1
[1]
  growth inhibition: 18.8%
[2]
  growth inhibition: 4.3%
[3]
  growth inhibition: 16.9%
[4]
  growth inhibition: 12.6%
[5]
  growth inhibition: 1.2%
[6]
  growth inhibition: 17.9%

## CCCCCCCC/C=C\CCCCCCCC(=O)N1CCN(C(=O)CCCCCCC/C=C/CCCCCCCC)C1
[1]
  growth inhibition: 20.4%
[2]
  growth inhibition: -13.3%
[3]
  growth inhibition: 4.05%
[4]
  growth inhibition: 16.4%
[5]
  growth inhibition: 0.15%
[6]
  growth inhibition: -8.35%

## CCCCc1ccc(Nc2nc(=S)c3[nH]cnc3[nH]2)cc1
[1]
  growth inhibition: 26.9%
[2]
  growth inhibition: 19.6%
[3]
  growth inhibition: 32.2%
[4]
  growth inhibition: 23.9%
[5]
  growth inhibition: 35%
[6]
  growth inhibition: 6.5%

## CCC(CC)C(=O)NC(=O)NC
[1]
  growth inhibition: -4.85%
[2]
  growth inhibition: -16.5%
[3]
  growth inhibition: -21.2%
[4]
  growth inhibition: -25.1%
[5]
  growth inhibition: -8.05%
[6]
  growth inhibition: 21%

## CC1(C)COC(c2ccc(Cl)cc2)OC1
[1]
  growth inhibition: 16.6%
[2]
  growth inhibition: 14.6%
[3]
  growth inhibition: 4.3%
[4]
  growth inhibition: -12.5%
[5]
  growth inhibition: 19.5%
[6]
  growth inhibition: 26.1%

## COc1cc2cc(C)c(C)cc2cc1OC
[1]
  growth inhibition: -5.8%
[2]
  growth inhibition: 13.7%
[3]
  growth inhibition: -4%
[4]
  growth inhibition: -22.9%
[5]
  growth inhibition: -21.9%
[6]
  growth inhibition: 5.65%

## O=C1NC(c2ccco2)N2C(=O)NC(c3ccco3)N12 (stereo not drawn)
[1]
  growth inhibition: 15.2%
[2]
  growth inhibition: 21.5%
[3]
  growth inhibition: 24.5%
[4]
  growth inhibition: 12.6%
[5]
  growth inhibition: 18.6%
[6]
  growth inhibition: 16.7%

## CC(C)(C)OC(=O)N[C@H]1CCN(C2CCCCC2)C1=O
[1]
  growth inhibition: -34.9%
[2]
  growth inhibition: -10.1%
[3]
  growth inhibition: -22.1%
[4]
  growth inhibition: 7.75%
[5]
  growth inhibition: -6.4%
[6]
  growth inhibition: -62.5%

## COc1ccc(-c2ccc(Cc3ccc(-c4ccc(OC)cc4)o3)o2)cc1
[1]
  growth inhibition: 4.35%
[2]
  growth inhibition: -0.35%
[3]
  growth inhibition: 6.7%
[4]
  growth inhibition: -72.7%
[5]
  growth inhibition: -6.4%
[6]
  growth inhibition: 1%

## CC1(C)CC(C#N)CC(C)(C)N1O
[1]
  growth inhibition: 1.9%
[2]
  growth inhibition: -0.75%
[3]
  growth inhibition: 0.5%
[4]
  growth inhibition: -20.9%
[5]
  growth inhibition: -4.8%
[6]
  growth inhibition: -0.95%

## CCCCCCOCC(=O)OC
[1]
  growth inhibition: 10.2%
[2]
  growth inhibition: -9.6%
[3]
  growth inhibition: -1.55%
[4]
  growth inhibition: 8.35%
[5]
  growth inhibition: 9.2%
[6]
  growth inhibition: -2.85%

## Cc1cccc(Oc2ccc(C(F)(F)F)cc2[N+](=O)[O-])c1C
[1]
  growth inhibition: -32.2%
[2]
  growth inhibition: -2.15%
[3]
  growth inhibition: 2.55%
[4]
  growth inhibition: -45.4%
[5]
  growth inhibition: 45.3%
[6]
  growth inhibition: -15.2%

## COC(=O)c1cc(=O)c2c(=O)[nH]c(=O)[nH]c2[nH]1
[1]
  growth inhibition: -3.65%
[2]
  growth inhibition: -1.25%
[3]
  growth inhibition: 2%
[4]
  growth inhibition: -26.8%
[5]
  growth inhibition: -8.6%
[6]
  growth inhibition: 3.65%

## CC(C)CCOc1ccc(CCO)cc1
[1]
  growth inhibition: 0.45%
[2]
  growth inhibition: -8.9%
[3]
  growth inhibition: -4.5%
[4]
  growth inhibition: -7.75%
[5]
  growth inhibition: -36.4%
[6]
  growth inhibition: -24.8%

## O=C(O)CNC(=O)Cc1ccccc1
[1]
  growth inhibition: -29.8%
[2]
  growth inhibition: -12.6%
[3]
  growth inhibition: -1.1%
[4]
  growth inhibition: 10.2%
[5]
  growth inhibition: -38.6%
[6]
  growth inhibition: -7.3%

## CCCCCCCCCCCCCCCCn1cnc2c(Cl)ncnc21
[1]
  growth inhibition: 23.2%
[2]
  growth inhibition: 3.9%
[3]
  growth inhibition: -19.5%
[4]
  growth inhibition: 12.8%
[5]
  growth inhibition: -2.6%
[6]
  growth inhibition: 2.55%

## O=C1CSc2nc3c(Cl)cc(Cl)cc3c(=O)n21
[1]
  growth inhibition: 15.7%
[2]
  growth inhibition: 24.6%
[3]
  growth inhibition: 54.1%
[4]
  growth inhibition: 8.2%
[5]
  growth inhibition: 30.2%
[6]
  growth inhibition: 46.1%

## COc1ccccc1NC(=O)N(Cc1ccccc1)C(C)(C)C
[1]
  growth inhibition: 12.2%
[2]
  growth inhibition: 9.35%
[3]
  growth inhibition: 30.4%
[4]
  growth inhibition: -10.2%
[5]
  growth inhibition: 19.3%
[6]
  growth inhibition: 33.2%

## CC(=O)OC(c1ccccc1)C1(c2ccccc2)OCCO1 (stereo not drawn)
[1]
  growth inhibition: -9.2%
[2]
  growth inhibition: 7.5%
[3]
  growth inhibition: 5.75%
[4]
  growth inhibition: -33%
[5]
  growth inhibition: 1.4%
[6]
  growth inhibition: 17.1%

## CCOC(=O)C1Sc2ccccc2N=C1C (stereo not drawn)
[1]
  growth inhibition: 0%
[2]
  growth inhibition: -15.8%
[3]
  growth inhibition: -2.45%
[4]
  growth inhibition: -1.25%
[5]
  growth inhibition: -10.6%
[6]
  growth inhibition: 2.6%

## CCOC(=O)CC1c2ccc(O)cc2OC(=O)C1c1ccc(N)cc1 (stereo not drawn)
[1]
  growth inhibition: -29.1%
[2]
  growth inhibition: -17.5%
[3]
  growth inhibition: -14.8%
[4]
  growth inhibition: -4.6%
[5]
  growth inhibition: -19.2%
[6]
  growth inhibition: -13.6%

## CN1CCN(CN2C(=O)C3C4C=CC(C3C2=O)C2C(=O)N(CN3CCN(C)CC3)C(=O)C42)CC1 (stereo not drawn)
[1]
  growth inhibition: 18.1%
[2]
  growth inhibition: 5.95%
[3]
  growth inhibition: 13.5%
[4]
  growth inhibition: -0.85%
[5]
  growth inhibition: 14.6%
[6]
  growth inhibition: 16.9%

## CCCCOC(=O)NC(=O)c1cc2cc(Br)cc(Br)c2oc1=O
[1]
  growth inhibition: -2%
[2]
  growth inhibition: 25.8%
[3]
  growth inhibition: 0.3%
[4]
  growth inhibition: -7.05%
[5]
  growth inhibition: -1.2%
[6]
  growth inhibition: -17.2%

## Cc1nc2c(o1)C(=O)c1ccccc1C2=Nc1ccc(N2CCOCC2)cc1
[1]
  growth inhibition: 78.9% (active)
[2]
  growth inhibition: 29.7%
[3]
  growth inhibition: 13.2%
[4]
  growth inhibition: -1.15%
[5]
  growth inhibition: 11.9%
[6]
  growth inhibition: 39.1%

## C[n+]1cccc(C(=O)c2ccccc2)c1
[1]
  growth inhibition: 6.4%
[2]
  growth inhibition: -4.8%
[3]
  growth inhibition: 0.65%
[4]
  growth inhibition: 12.1%
[5]
  growth inhibition: -0.55%
[6]
  growth inhibition: 6.5%

## CSCCCS/C1=C/CCCCCCCCCC1
[1]
  growth inhibition: -1.85%
[2]
  growth inhibition: 11%
[3]
  growth inhibition: -21.9%
[4]
  growth inhibition: 14.8%
[5]
  growth inhibition: -9.35%
[6]
  growth inhibition: -38.6%

## Cc1cc(NC(=O)C(=O)CC(=O)c2cccnc2)no1
[1]
  growth inhibition: -59%
[2]
  growth inhibition: -1.8%
[3]
  growth inhibition: -8.2%
[4]
  growth inhibition: -52.1%
[5]
  growth inhibition: -6.2%
[6]
  growth inhibition: -4.15%

## CCOC(CN(CC)CC)OCC
[1]
  growth inhibition: -6.75%
[2]
  growth inhibition: -27.6%
[3]
  growth inhibition: -5.15%
[4]
  growth inhibition: 7.2%
[5]
  growth inhibition: -21.8%
[6]
  growth inhibition: 2.15%

— PubChem BioAssay (NCI)
